AddAB inh: growth inhibition of E. coli expressing H. pylori AddAB, primary screen, AddAB inhibitor project, absorbance | inhibition, % at 11.9 µM | 330,000 compounds, 0.29% hits | AID 435030, 2010; in the data active = inhibition above about 12%;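 note: 0% = vehicle wells of infected cells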
Tat export inh: E. coli Tat export inhibitors, primary screen, MC4100, TorA-mCherry reporter, fluorescence, single point. 340,000 compounds, 0.036% hits. inhibition, % at 10 µM. AID 488895, 2010;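 active = mean replicate inhibition at least 50% and at least half of replicates individually reaching 50%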;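 note: exported cargo escapes ClpAP degradation while cytoplasmic cargo is degraded and loses fluorescence; 0% = median of neutral control wells and 100% = median of NaSCN control wells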
E coli growth-1: E. coli V3065 growth inhibition, primary screen, counter-screen for AddAB inhibitor project, absorbance, OD600 | 18 h | AID 449728, 2010 | 330,000 compounds, 0.27% hits | inhibition, % at 11.9 µM;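 active = inhibition above the campaign's mean inhibition across all tested compounds plus 3 SD, cut at about 9.9% in these data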;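 note: uninfected addAB+ strain grown without phage in ampicillin broth; 0% = DMSO wells and 100% = ciprofloxacin 0.95 µg/ml wells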
phage Ecoli inh: growth loss of phage-infected E. coli, primary screen, RecBCD inhibitor project, absorbance, with phage, HTS. inhibition, % at 11.9 µM. 360,000 compounds, 0.26% hits; in the data active = inhibition above about 11%
E coli growth-2: E. coli growth inhibition, primary screen, OD600. OD600 absorbance (concentration not given with the values). Escherichia coli growth, 23 h; hits give low values. 330,000 compounds, 0.21% hits;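 active = OD600 absorbance below the run mean of sample wells minus 3.6 SD, in any replicate, cut at about 0.56 in these data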
AddAB confirm: growth loss of phage-infected E. coli expressing H. pylori AddAB, confirmation, AddAB inhibitor project, absorbance, E. coli V3065, T4 phage, triplicate; shares compounds with AddAB inh; OD; T4 phage with gene 2 nonsense mutations; inhibition, % at 11.9 µM; 880 compounds, 64% hits; AID 488942, 2010;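 active = mean inhibition above a set limit taken from the earlier primary screen, cut at about 13% in these data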;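 note: higher means less bacterial growth since AddAB block lets phage replicate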
RecBCD counter: growth loss of RecBCD+ E. coli with mutant T4 phage, counter-screen for AddAB inhibitor project, absorbance, V66 E. coli | shares compounds with AddAB inh | OD growth | inhibition, % at 11.9 µM | 880 compounds, 73% hits;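 active = mean inhibition above the mean of solvent-only control wells plus 3 SD, cut at about 4% in these data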;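 note: optical density read after an 18 h incubation at 37 °C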
bact viab count: bacterial viability inhibition counter-screen, confirmation, counter-screen for AddAB inhibitor project, absorbance; 880 compounds, 35% hits; AID 488956, 2010; inhibition, % at 11.9 µM; shares compounds with AddAB inh; absorbance (AddAB counterscreen); in the data active = inhibition above about 25%
Starred values were filed as active, the others as inactive; . = not tested or not shown. Only some compounds are listed: those with a hit (about 0.51% of all), similar ones and a draw of the others.

SMILES | AddAB inh | Tat export inh | E coli growth-1 | phage Ecoli inh | E coli growth-2 | AddAB confirm | RecBCD counter | bact viab count
O=C(NN=Cc1ccc(N2CCOCC2)cc1)c1ccncc1 | . | . | . | . | 0.67 | . | . | .
Oc1ccc(N=Nc2c(O)ccc3ccccc23)cc1 | 13* | -5 | 13* | 3 | 0.59 | 60* | 4 | 17
CCC(C(=O)NC1C(=O)N2C(C(=O)O)=C(CSc3nnc(C)s3)CSC12)c1ccccc1 (stereo not given) | 0 | -3 | 0 | 4 | 0.63 | . | . | .
O=c1[nH]c(=S)ccn1C1OC(CO)C(O)C1O (stereo not given) | 12* | -4 | 5 | 5 | 0.76 | 1 | 3 | 1
C=CCn1c(O)c(N=Nc2ccccc2O)c2ccccc21 | 18* | 2 | 11* | 7 | 0.62 | 81* | 4.6* | 19
O=[N+]([O-])c1cc(-c2ncccn2)cs1 | 17* | -1 | 13* | 10 | 0.6 | 100* | 8.6* | 27*
Cc1cccc(C)c1-n1c(C)cc(C=NNc2ccc([N+](=O)[O-])cn2)c1C | . | . | . | . | 0.71 | . | . | .
NC(=NOC(=O)c1ccccc1Cl)c1ncc([N+](=O)[O-])s1 | . | . | . | . | 0.6 | . | . | .
O=[N+]([O-])c1cnc(Sc2ccncn2)s1 | 81* | -13 | 12* | 10 | 0.43* | 98* | 8.7* | 35*
COc1ccc(C(C)=NOCC(=O)Nc2nc3ccccc3s2)cc1 | . | . | . | . | 0.68 | . | . | .
CC(CC#N)CN1CCC(C(C)(C)C)CCC1=O (stereo not given) | . | . | . | . | 0.67 | . | . | .
CC(=O)Oc1cc2cccc(OC(C)=O)c(=O)c2c(OC(C)=O)c1OC(C)=O | 18* | 0 | 14* | . | 0.64 | 25* | 19* | 15
O=C(N/N=C/c1cc([N+](=O)[O-])ccc1O)c1cccc2cc[nH]c12 | 14* | -3 | 10* | 5 | . | 3 | 7.0* | -1
NS(=O)(=O)c1ccc(CCNC(=O)CSc2ccsc2[N+](=O)[O-])cc1 | 16* | -1 | 15* | 7 | 0.64 | 40* | 5.4* | 32*
Nc1nn2c(-c3ccccc3)cc(=O)[nH]c2c1N=Nc1ccc(O)cc1 | 19* | -1 | 10* | 6 | 0.73 | 27* | 0 | 6
COc1cc(C=Nn2c(-c3cc(C)[nH]n3)n[nH]c2=S)cc(OC)c1O | . | . | . | . | 0.68 | . | . | .
OCc1ccc(O)c2ncccc12 | -1 | -6 | 4 | 5 | 0.78 | . | . | .
CCn1cc(C(=O)N[C@@H](C)C(=O)NCCCO)c(=O)c2cc3c(cc21)OCO3 | . | 4 | . | 2 | 0.58 | . | . | .
CC(C)(C)c1nnc(NN=Cc2ccccc2O)n(N)c1=O | . | . | . | . | 0.62 | . | . | .
Fc1ccc(NC(=S)NN=Cc2cccc(Br)c2)c(F)c1 | . | . | . | . | 0.72 | . | . | .
CC1(C)OC(=O)C(=NNc2ccc(O)cc2)C(=O)O1 | 16* | 22 | 5 | 2 | 0.69 | 17* | 3 | 5
CCc1nnc(NS(=O)(=O)c2ccc(N/C=C/C(=O)c3ccc(C)cc3)cc2)s1 | 17* | -7 | 11* | 4 | . | 0 | 1 | 1
Oc1c(Cl)cc(Cl)cc1Sc1cc(Cl)cc(Cl)c1O | 15* | . | 16* | . | . | 10 | 15* | 12
CC(C)C[C@@]12C(=O)N(c3cccc(Br)c3)C(=O)N1C(c1ccc(F)cc1)C1C(=O)N(C3CCCCC3)C(=O)C12 (stereo not given in full) | . | . | . | . | 0.74 | . | . | .
O=c1c2ccccc2oc2ccccc12 | . | . | . | 3 | . | . | . | .
SMILES | AddAB inh | Tat export inh | E coli growth-1 | phage Ecoli inh | E coli growth-2 | AddAB confirm | RecBCD counter | bact viab count
CC(C)c1ccccc1NC(=S)NCc1nc2ccccc2[nH]1 | 0 | -3 | 0 | 3 | 0.68 | . | . | .
Oc1ccc(/C=N/NC(=S)Nc2cccnc2)c(O)c1 | 16* | 3 | 11* | 5 | . | 8 | 11* | 16
CC1CC1C(=O)Nc1nc(-c2ccc(Cl)s2)cs1 (stereo not given) | 3 | 3 | 1 | 10 | 0.71 | . | . | .
COc1cccc(/C=N/NC(=O)c2[nH]c(C)c(C(=O)N/N=C/c3cccc(OC)c3O)c2C)c1O | 28* | 11 | 28* | 22* | . | 18* | 21* | 13
O=C(NN=Cc1cc([N+](=O)[O-])ccc1O)c1cccc2cc[nH]c12 | . | . | . | . | 0.71 | . | . | .
Cc1c(Cl)cccc1NC(=S)NCc1ccccc1Cl | 18* | 20 | 5 | 5 | 0.69 | 17* | 23* | 18
O=C(O[C@@H]1OC2COC(=O)c3cc(O)c(O)c(O)c3-c3c(cc(O)c(O)c3O)C(=O)O[C@@H]([C@H]1O)[C@@H]2O)c1cc(O)c(O)c(O)c1 | 22* | -1 | 23* | . | . | 20* | 14* | 10
O=[N+]([O-])c1ccc(C=NN=Cc2ccc([N+](=O)[O-])o2)o1 | . | . | . | . | 0.56 | . | . | .
CCn1cc(C(=O)NCc2ccc3c(c2)OCO3)c(=O)c2cc(F)c(N3CCN(C(=O)c4ccco4)CC3)cc21 | 97* | 30 | 91* | 10 | 0.052* | 99* | 10* | 98*
COc1ccc(NC(=O)Nc2ccc3c(c2)C(=O)N(C(C)CO)CC(C)C(CN(C)S(=O)(=O)c2ccccc2)O3)cc1 (stereo not given) | . | . | . | . | 0.71 | . | . | .
O=C(CSc1ncnc2nc[nH]c12)c1ccc(Cl)cc1 | 20* | 0 | 5 | 5 | 0.68 | 17* | 4 | -2
Cc1ccc(S(=O)(=O)CCC(=O)Nc2ccc(S(=O)(=O)N(C)C)cc2)cc1 | 97* | . | 96* | . | 0.64 | -5 | 0 | -2
CCOc1cccc(-c2c(C(=O)NN=Cc3ccncc3)nnn2-c2nonc2N)c1 | . | . | . | . | 0.65 | . | . | .
COc1ccc(C=Nn2cc(-c3ccc(OC)cc3)nc2N)cc1 | . | . | . | . | 0.65 | . | . | .
c1coc(CNc2nc3ccccc3s2)c1 | -2 | -1 | 2 | 1 | 0.68 | . | . | .
FC(F)(F)c1ccc(Cl)c(NN=Cc2ccc(N3CCOCC3)s2)c1 | . | . | . | . | 0.71 | . | . | .
O=[N+]([O-])c1ccc(/C=N/n2cnc3ccccc32)s1 | 15* | -25 | 9 | 7 | . | 98* | 5.9* | 20
COC(=O)c1sc2ccccc2c1N | 35* | 1 | 21* | 2 | 0.7 | 2 | -1 | -1
CC(=NNc1ccc2nncn2n1)c1cccs1 | . | . | . | . | 0.69 | . | . | .
Cc1cc(C)nc(Nc2cccc(C(F)(F)F)c2)n1 | 3 | -3 | -2 | 4 | 0.67 | . | . | .
O=C(Nc1cccc(NC(=O)c2ccc([N+](=O)[O-])o2)c1)c1ccco1 | 24* | -30 | 17* | 10 | 0.46* | 99* | 10* | 30*
COc1cc(C=NNC(=O)c2ccc3c(c2)OCO3)ccc1O | . | . | . | . | 0.73 | . | . | .
